{
  "source": "PubChem BioAssay AID463173",
  "about": "(ICCB-Longwood Screening Facility, Harvard Medical School, 2010)",
  "note": "In all, about 52,000 compounds went through this assay and about 1,700 (3.3%) were called active. Only a selection was taken, and actives are over-represented in it overall. Unmarked numbers belong to inactive results. Cut-off read from the data, not from the text of the source: active = survival mostly below about 52% (no sharp cut-off); inactive = mostly above about 56%.",
  "data": [
    {"tested_on": "Wild type", "assay": "growth inhibition of S. aureus wild type versus tarO mutant, primary screen, teichoic acid synthesis inhibitors, RN4220, OD600 (AID 463173)", "settings": "S. aureus RN4220 wild type/DeltatarO growth, OD600, 18 h, hits give low values, screened at 18.75 µg/mL (by protocol)", "values": [
      {"smiles": "COc1cc(Cn2c(=O)oc3ccc(C)cc32)ccc1OCCC(C)C", "survival": "-7% (active)"},
      {"smiles": "COc1ccc(-c2nc(CS(=O)CC(=O)NCc3ccccc3OC)c(C)o2)cc1", "note": "(centres undefined)", "survival": "123%"},
      {"smiles": "CCCSc1nc(=O)c2c(n1C)NC(=O)CC2c1cccc(F)c1F", "note": "(centres undefined)", "survival": "82%"},
      {"smiles": "CCOc1ccc(C2CC(=O)Nc3c2c(=O)[nH]c2ncnn32)cc1", "note": "(centres undefined)", "survival": "68%"},
      {"smiles": "CCOc1ccc(NC(=O)c2ccc(F)c(S(=O)(=O)N(CC)Cc3ccccc3)c2)cc1", "survival": "77%"},
      {"smiles": "O=C(CSc1nc2c([nH]c3ccccc32)c(=O)n1-c1cccc(Cl)c1)NCc1ccccc1", "survival": "78%"},
      {"smiles": "Cc1cc(=O)c2cc(C(=O)Nc3ccc(F)cc3)ccc2[nH]1", "survival": "87%"},
      {"smiles": "CC1CCCCN1S(=O)(=O)c1ccc(NC(=O)C2COc3ccccc3O2)cc1", "note": "(centres undefined)", "survival": "125%"},
      {"smiles": "COc1cc(NS(=O)(=O)c2c(C)nc3sc(C)c(C)n3c2=O)cc(OC)c1", "survival": "90%"},
      {"smiles": "Cc1ccc(CCNC(=O)Cn2ncc3c([nH]c4ccccc43)c2=O)cc1", "survival": "66%"},
      {"smiles": "CCN(C(=O)CSc1nc2ccccc2n1CC(=O)Nc1ccccc1C)c1ccccc1", "survival": "-6% (active)"},
      {"smiles": "COc1ccc2c(Sc3ccc(Cl)cc3)c(C(=O)NCCCN3CCCCC3)[nH]c2c1", "survival": "-1% (active)"},
      {"smiles": "CC(C)CCNc1ccc(-c2ccc(Cl)cc2)nn1", "survival": "106%"},
      {"smiles": "COc1ccc(C2=C/C(=C/c3ccco3)C(=O)O2)cc1", "survival": "117%"},
      {"smiles": "COc1ccccc1C(=O)Nc1sc(Nc2ccccc2)nc1C(N)=O", "survival": "146%"},
      {"smiles": "COc1ccc(N2CCN(C(=O)CN(c3cccc(C(F)(F)F)c3)S(C)(=O)=O)CC2)cc1", "survival": "110%"},
      {"smiles": "O=C1CCSc2ccc(S(=O)(=O)Nc3ccc(Cl)c(C(F)(F)F)c3)cc2N1", "survival": "81%"},
      {"smiles": "COc1ccc(C2c3c(n(C)c4ccccc34)C(=O)N2CC(=O)Nc2cccc(F)c2)cc1", "note": "(centres undefined)", "survival": "85%"},
      {"smiles": "O=C1c2[nH]nc(-c3ccccc3O)c2C(c2ccc(F)cc2)N1CCO", "note": "(centres undefined)", "survival": "81%"},
      {"smiles": "Cn1c(COc2ccccc2Br)nc2ccccc21", "survival": "106%"},
      {"smiles": "CCSc1nc2sc3c(c2c(=O)n1-c1ccc(C)c(Cl)c1)CCN(C(C)=O)C3", "survival": "70%"},
      {"smiles": "Cc1cc(Br)ccc1NC(=O)CN1C(=O)c2cccnc2Sc2ccccc21", "survival": "85%"},
      {"smiles": "CC(=O)Nc1ccc(N=NN2CCCCC2)cc1", "survival": "99%"},
      {"smiles": "CCCSCCCNC(=O)C1CCCN(C(=O)c2cnn(-c3ccccc3)c2-n2cccc2)C1", "note": "(centres undefined)", "survival": "107%"},
      {"smiles": "CCOC(=O)c1c(NC(=O)c2noc3c2CC(C(C)(C)C)CC3)sc2c1CCCC2", "note": "(centres undefined)", "survival": "88%"},
      {"smiles": "CCOC(=O)c1ccccc1NC(=O)Cc1c(C(=O)O)c(C)cn1C", "survival": "-1% (active)"},
      {"smiles": "CCOC(=O)c1c(NC(C)=O)sc2c1CCC2", "survival": "104%"},
      {"smiles": "COc1cccc(OCc2nc3ccccc3n2CCOc2ccccc2C)c1", "survival": "55%"},
      {"smiles": "Cc1ccc2nc(CSc3nnc(NC(=O)COc4ccccc4)s3)cc(=O)n2c1", "survival": "63%"},
      {"smiles": "CC1CCN(C(=O)CSc2c3c(nc4ccc(Cl)cc24)CCCC3)CC1", "survival": "-1% (active)"},
      {"smiles": "CC(C)C(=O)Nc1ccccc1C(=O)OCc1cc(=O)n2nc(C3CC3)sc2n1", "survival": "100%"},
      {"smiles": "Cc1ccc(N2CC(NC(=O)/C=C\\c3ccc4c(c3)OCO4)CC2=O)cc1C", "note": "(centres undefined)", "survival": "130%"},
      {"smiles": "CC1(C)C(=O)N(CC(=O)Nc2ccc(Cl)cc2)c2ccccc21", "survival": "59%"},
      {"smiles": "CCOC(=O)CSc1nc2ccc(NC(=O)c3ccc(Cl)cc3)cc2s1", "survival": "90%"},
      {"smiles": "COc1ccccc1CNc1nc2ccccc2c2nc(-c3cccnc3)nn12", "survival": "67%"},
      {"smiles": "COc1cccc(C(=O)Nc2nc(-c3nnn(-c4ccccc4C(F)(F)F)c3C)ns2)c1", "survival": "76%"},
      {"smiles": "Cc1ccc(CNC(=O)CSCc2nc(-c3ccc(Cl)cc3)oc2C)cc1", "survival": "88%"},
      {"smiles": "CCOC(=O)c1cnc2ccc(C)cc2c1Nc1ccc(OCc2ccccc2Cl)cc1", "survival": "4% (active)"},
      {"smiles": "O=c1cc(-c2ccc(F)cc2)nc(SCc2nc(-c3ccc(Cl)cc3)no2)[nH]1", "survival": "88%"},
      {"smiles": "COc1ccc(CC(=O)NCCc2csc(-c3ccc(C(F)(F)F)cc3)n2)cc1", "survival": "-6% (active)"},
      {"smiles": "COc1ccc(-c2nc3ccccc3o2)cc1NC(=O)c1ccc(-c2ccc(Br)cc2)o1", "survival": "73%"},
      {"smiles": "O=C(c1ccc2c(Cl)c3c(nc2c1)CCCC3)N1CCN(c2ccc(Cl)cc2)CC1", "survival": "90%"},
      {"smiles": "Cc1nc2nc(SCC(=O)NCCc3ccc(Cl)cc3)nn2c(C)c1Cc1c(F)cccc1Cl", "survival": "-2% (active)"},
      {"smiles": "CCCOc1ccc(NC(=O)CC2C(=O)N(c3ccccc3)C(=O)N2Cc2ccc(F)cc2)cc1", "note": "(centres undefined)", "survival": "-1% (active)"},
      {"smiles": "CSc1ccc(-c2nc3ncccn3c2Nc2ccc(C)c(C)c2)cc1", "survival": "60%"},
      {"smiles": "Cc1cc(C)c2sc(N3CCN(C(=O)c4ccc(N(C)C)cc4)CC3)nc2c1", "survival": "136%"},
      {"smiles": "COc1ccc(-c2cc(C(F)(F)F)nc(NCc3ccccc3)n2)cc1", "survival": "-5% (active)"},
      {"smiles": "CC(OC(=O)c1cc2sccc2n1C)C(=O)NCC1CCCO1", "note": "(centres undefined)", "survival": "107%"},
      {"smiles": "COc1ccc(Nc2nc(-c3ccccc3)c3cc(Br)ccc3n2)cc1", "survival": "37%"},
      {"smiles": "Cn1cnc2c(=O)oc3ccc(S(=O)(=O)N4CCN(c5cccc(Cl)c5)CC4)cc3c21", "survival": "-6% (active)"},
      {"smiles": "Cc1ccc(-n2c(SCc3ccccc3F)nc3[nH]ncc3c2=O)cc1Cl", "survival": "77%"},
      {"smiles": "COc1cccc(OCc2nc3ccccc3n2CCOc2ccccc2)c1", "survival": "74%"},
      {"smiles": "COc1ccc(-c2ccc(/C=N/NC(N)=O)o2)cc1", "survival": "114%"},
      {"smiles": "CCOC(=O)c1ccc(CSc2nnc3cc(C)c4ccccc4n23)cc1", "survival": "108%"},
      {"smiles": "CN(C)c1ccc(C(CNS(=O)(=O)c2ccc(Cl)cc2)N2CCCC2)cc1", "note": "(centres undefined)", "survival": "-3% (active)"},
      {"smiles": "Cc1ccc(Cl)cc1N1CCN(C(=O)C2CCCN(Cc3nc(-c4cccc(Cl)c4)oc3C)C2)CC1", "note": "(centres undefined)", "survival": "84%"},
      {"smiles": "CC(C)N1CCc2nc(SCC(=O)Nc3cccc(F)c3)[nH]c(=O)c2C1", "survival": "83%"},
      {"smiles": "CCOC(=O)c1c(NC(=O)COc2ccc(OC)cc2)sc(C(=O)N(CC)CC)c1C", "survival": "-8% (active)"},
      {"smiles": "Cc1ccc(CN2CCCN(CC(=O)Nc3ccc(C)cc3C)S2(=O)=O)cc1", "survival": "85%"},
      {"smiles": "CCN(CC)S(=O)(=O)c1cc(-c2onc(C)c2C)ccc1OC", "survival": "87%"},
      {"smiles": "Cc1nn2c(C)c(C(=O)NCc3cccc(Br)c3)cnc2c1-c1ccccc1", "survival": "53%"},
      {"smiles": "O=c1c2oc3ccccc3c2n(Cc2cccc(F)c2)c(=O)n1Cc1ccc2c(c1)OCO2", "survival": "86%"},
      {"smiles": "COc1ccccc1NC(=O)CSc1ncc(CO)n1Cc1ccc(F)cc1", "survival": "121%"},
      {"smiles": "COc1ccc(CNC(=O)Cn2nc(N3CCN(c4ccccc4)CC3)ccc2=O)c(OC)c1", "survival": "-4% (active)"},
      {"smiles": "CCN(CC)C(=O)Cn1c(SCC(=O)Nc2ccc(C)c(C)c2)nc2ccccc21", "survival": "133%"},
      {"smiles": "Cc1ccc(CCNC(=O)c2ccc3c(c2)N(Cc2cccc(F)c2)C(=O)c2ccccc2S3)cc1", "survival": "71%"},
      {"smiles": "O=C(Cn1c(=O)oc2cc(S(=O)(=O)N3CCCC3)ccc21)NCc1ccc(Cl)cc1", "survival": "138%"},
      {"smiles": "Cc1nn(C(=O)c2cccc([N+](=O)[O-])c2C)c(C)c1S(=O)(=O)N1CCCCCC1", "survival": "-4% (active)"},
      {"smiles": "CCOc1ccc(NC(=O)CN2CCN(CC(=O)Nc3ccc(N(CC)CC)cc3)CC2)cc1", "survival": "80%"},
      {"smiles": "O=C(CN1C(=O)CCn2nc(-c3ccccc3)cc21)NCc1ccc(Cl)cc1", "survival": "-3% (active)"},
      {"smiles": "Cc1ccc(Cl)cc1N1CCN(CCCNC(=O)c2nnc(Cc3cccc(Cl)c3)o2)CC1", "survival": "12% (active)"},
      {"smiles": "O=C(C1CCCCC1)N(Cc1cccnc1)c1nc2ccc(Cl)cc2s1", "survival": "72%"},
      {"smiles": "COc1ccc(NC(=O)C2=C(C)Nc3ncnn3C2c2ccc[nH]2)cc1", "note": "(centres undefined)", "survival": "83%"},
      {"smiles": "COc1ccc(Cl)cc1NC(=O)c1cc2c(s1)-c1ccccc1OC2", "survival": "80%"},
      {"smiles": "O=[N+]([O-])c1cc(-c2nc(-c3ccccc3)no2)ccc1NCC1CCCO1", "note": "(centres undefined)", "survival": "86%"},
      {"smiles": "Cc1ccc(-c2nc(NC(=O)CSc3ccc4ccccc4n3)ns2)cc1", "survival": "83%"},
      {"smiles": "Cc1cccc(N2CCN(C(=O)c3cn(CC(C)C)c(=O)c4c3c3ccccc3n4C)CC2)c1C", "survival": "89%"},
      {"smiles": "COc1cc(NC(=O)CSc2nc3ncccc3o2)cc(OC)c1", "survival": "57%"},
      {"smiles": "COc1ccc(Cn2c(SC)nc3ccccc32)cc1", "survival": "108%"},
      {"smiles": "Cc1cccc(-c2nc(Cn3c(=O)cc(-c4ccccc4)c4c(C)nn(C)c43)c(C)o2)c1", "survival": "-6% (active)"},
      {"smiles": "COc1ccc(-n2c(C)nc3c(cnn3-c3ccc(C)c(C)c3)c2=O)cc1Cl", "survival": "118%"},
      {"smiles": "COc1ccc(CCNC(=O)c2ccc3c(c2)nc2n3CCCCC2)cc1OC", "survival": "84%"},
      {"smiles": "CC1(c2ccc(Cl)cc2)CC(C)(C)N(C(=O)c2cccc(F)c2)c2ccccc21", "note": "(centres undefined)", "survival": "7% (active)"},
      {"smiles": "CCn1c(=O)c2cc(C(=O)NCCCN3CCN(C)CC3)sc2c2ccccc21", "survival": "124%"},
      {"smiles": "CCc1ccccc1N1CC(c2nc3ccccc3n2CC(C)C)CC1=O", "note": "(centres undefined)", "survival": "91%"},
      {"smiles": "CCCOc1ccc(NC(=O)CC2C(=O)N(c3ccc(F)cc3)C(=O)N2CC(C)C)cc1", "note": "(centres undefined)", "survival": "75%"},
      {"smiles": "CCOC(=O)c1c(C)[nH]c(C)c1S(=O)(=O)N(C)CC(=O)Nc1ccc(C)c(N(C)C)c1", "survival": "73%"},
      {"smiles": "Cc1ccc(S(=O)(=O)c2nc(-c3ccccc3)oc2N2CCCCCC2)cc1", "survival": "6% (active)"},
      {"smiles": "CCOc1ccccc1NC(=O)N1CCC(N2CCN(Cc3ccccc3)C(=O)C2=O)CC1", "survival": "68%"},
      {"smiles": "CCC(C)NC(=O)Cn1c(=O)n(-c2cc(OC)cc(OC)c2)c(=O)c2ccccc21", "note": "(centres undefined)", "survival": "94%"},
      {"smiles": "CCCC(=O)N(c1ccc2oc3c(c2c1)CCCC3)S(=O)(=O)c1ccc(CC)cc1", "survival": "67%"},
      {"smiles": "CC(C)c1ccc(NC(=O)CSC2=Nc3ccccc3C3=NC(CC(=O)NCc4ccc(F)cc4)C(=O)N23)cc1", "note": "(centres undefined)", "survival": "73%"},
      {"smiles": "Cc1ccc(-n2ncc3c(N(CCO)Cc4ccccc4)ncnc32)cc1", "survival": "0% (active)"},
      {"smiles": "Cc1ccc(-n2ncc(C(=O)N3CCN(c4ncccn4)CC3)c2C2CCN(C(=O)OC(C)(C)C)CC2)cc1", "survival": "71%"}
    ]}
  ]
}
